# Screens as filed in PubChem BioAssay.
# Only some compounds are listed: those with a hit (about 1.6% of all), similar ones and a draw of the others.
# p53ts 32C tox – kills p53ts cells at the permissive temperature. H1299-p53A138V at 32C, ATP luminescence viability, 24 h. actives 0.93% (n = 130,000). Potency, µM (doses to about 46.1 µM), inactives show at the top dose activity change, negative = cytotoxicity, most hits filed as cytotoxic;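 further: potency means the concentration at half of the fitted maximal effect; 0% = DMSO and -100% = full killing by reference compound; nearly all actives have a fitted effect of over 55% in size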
#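 Viability by ATPlite luminescence after 24 h compound treatment (up to 46 uM) at the permissive 32C. Cells are H1299 carrying p53 A138V. Scale runs from DMSO basal to 100 uM tamoxifen as full kill; AC50 from Hill fits.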
# UbGFP stabilizer – proteasome inhibitors stabilizing ubiquitin-GFP reporter; Potency, µM (highest dose often 45.9 µM), without a hit: at the highest dose activation (GFP accumulation), actives largely listed as activators; Ubiquitin-GFP reporter cells, proteasome inhibition, GFP fluorescence; response scale: untreated = 0%, 10 µM MG-132 = 100%; 67,000 tested, under 10 active; active means well fitted activation curve with a large enough effect, not every such curve was filed as active; inconclusive means small, poorly fitted or top-dose-only effect, or another doubt; inactive means no such curve, though single readings can be large or run the other way; further: potency means the concentration at half of the fitted maximal effect
#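 Proteasome blockade was scored as a rise in GFP-expressing U2OS cells carrying a ubiquitin(G76V)-GFP construct, imaged after 4 hr compound treatment at 37 °C across a 46 uM–2.9 nM series.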
# Peg3 imprint – genomic imprint erasure induction. actives 0.02% (n = 110,000). Potency, µM (series often up to 60.7 µM), without a hit: top-dose activity change, positive = activation, hits mostly activators. mouse ES Peg3-LacZ reporter, beta-gal luminescence, 40 h; further: potency means the concentration at half of the fitted maximal effect
#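 Each well holds 300 Peg3LacZ-Neo (maternal) female ES cells incubated 40 h at 37C, 5% CO2. LacZ is measured by BetaGlo luminescence, with AC50 and maximum efficacy derived from dose-response curves.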
# HBB splicing – modulators of hemoglobin beta chain splicing | actives 0.06% (n = 65,000) | HBB splicing reporter cell assay, activation; EGFP reporter with mutant IVS2-654 intron; response scale: normalised to 500 nM splice-correcting PNA | AID 925 | Potency, µM (top dose mostly 46.1 µM), for inactives: at the highest dose activation, hits mostly activators; further: potency means the concentration at half of the fitted maximal effect; 0% is about no effect
#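 HeLa cells stably expressing EGFP interrupted by mutant beta-globin intron 2 (IVS2-654), 500/well in 2% FCS. Treated with compound for 2 days at 37C. Splicing correction scored as total well GFP intensity (488 nm excitation, 500-520 nm emission); 500 nM antisense PNA served as control.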
# p53ts 39C tox – kills p53ts cells at the nonpermissive temperature. H1299-p53A138V viability at 39C, ATP luminescence, 24 h. Potency, µM (top dose mostly 46.1 µM), for inactives: at the highest dose activity change, negative = cell killing, actives largely listed as cytotoxic. actives 1.5% (n = 130,000); further: potency means the concentration at half of the fitted maximal effect; on the % scale 0 is the no-effect control and ±100 the full control effect; nearly all actives have a fitted effect of over 55% in size
# Epigenetic mod – epigenetic modulators derepressing GFP locus in mouse cells | mouse C127i GFP locus derepression, cytometry, 30 h | Potency, µM (top dose mostly 46.1 µM), for inactives: top-dose GFP derepression (activation) | actives 0.09% (n = 68,000); further: % of control where 0% means no effect
#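 Derepression screen: silenced CMV-GFP reporter in murine C127i cells, 30 h compound incubation at 37 C, washed cells imaged by laser-scanning cytometer to enumerate GFP-expressing objects of 20 to 120 um.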
# * hit, by the source's call; ? = inconclusive; . = no result given; [ ] = dose if it differs, or a comment. Unless noted, the call rests on the fitted dose curve; in most records, active means well fitted curve in the direction sought with a large enough effect; inconclusive means small, poorly fitted or top-dose-only effect, or another doubt; inactive means no such curve, though single readings can be large; an effect the other way counts as inactive or inconclusive.
SMILES,p53ts 32C tox,UbGFP stabilizer,Peg3 imprint,HBB splicing,p53ts 39C tox,Epigenetic mod
CSc1ccc(CCNC(=O)C(C)n2nc(C)c3sc4ccccc4c3c2=O)cc1 (stereo unspecified),10µM*,.,-34%[10.9 µM],.,10µM*,.
COc1ccc2nc(SCC(N)=O)[nH]c2c1,4%,-2%,-16%,1%,8%,3%
CCC(Oc1ccccc1)C(=O)Nc1ccc2oc(-c3ccc(OC)cc3)nc2c1 (stereo unspecified),-6%,.,6%[10.9 µM],.,30%,.
Cc1cc(C2=NNC(=NC3CC3)SC2)c(C)n1Cc1ccco1,.,.,.,.,13µM*,.
CC(C)(C)c1ccc(OCC(=O)NCC2(N3CCOCC3)CCCCC2)cc1,?,.,-11%[10.9 µM],.,16µM*,.
Cc1ccc(Nc2nc(N)nc(CSc3nncn3C)n2)cc1,?,.,.,.,13µM*,.
Cc1ccc(Cl)cc1N(C)C(=O)c1cc2ccc3cccnc3c2[nH]1,19%,.,17%[10.9 µM],.,25µM*,.
O=C(NCc1ccccc1)c1nn(-c2ccccc2)nc1CO,-8%,.,8%[10.9 µM],.,-8%,.
[O-][N+]1=c2ccc(Nc3ccccc3)cc2=NC12CCCCC2,5µM*,.,10%,3%[0.369 µM],20µM*,-2%
CN(C(=O)c1cccc(Nc2ccc(-c3ccc4c(c3)OCCO4)nn2)c1)C1CCCCC1,13µM*,.,.,.,11µM*,.
Cc1cccc(C(=O)Nc2sc3c(c2C(=O)O)CCCC3)c1,?,.,-71%[10.9 µM],.,13µM*,.
COC(=O)c1ccc(C(NC(=O)OCc2ccccc2)/C(=C/[C@@H](C)C(=O)Nc2ccccc2)c2cccnc2)cc1 (stereo partly specified),7%,.,-18%,0%,2%,.
CCCC[C@@H]1C[C@H]1C(NC(=O)c1cccnc1)c1ccc(Cl)cc1 (stereo partly specified),?,.,-22%,0%,13µM*,.
Cc1oc2c(cc(NS(=O)(=O)c3ccc(Br)cc3)c3ccccc32)c1C(=O)OCc1ccccc1,-21%,.,-18%[10.9 µM],.,20µM*,.
O=C(Nc1ccc(Cl)cn1)c1cc2ccccc2o1,13µM*,10%,-60%,0%,?,4%
Cc1cccc(-c2nc3c4ccccc4nc(NCc4ccccc4Cl)n3n2)c1,2%,.,2%[10.9 µM],.,-25%,.
Cc1cc(C2=NNC(=NC3CC3)SC2)c(C)n1-c1ccccc1,.,.,.,.,10µM*,.
COc1ccc(CNC(=O)c2ccc3c(c2)CCN3S(=O)(=O)c2ccc(C)cc2)cc1,7%,.,-10%[10.9 µM],.,-23%,.
COc1ccc(NC(=O)CSc2nc3nc(C)c(Cc4ccc(C)cc4)c(C)n3n2)cc1OC,11%,.,-14%[10.9 µM],.,-29%,.
CCOC(=O)c1c(-c2ccccc2)oc2ccc(NS(=O)(=O)c3ccc(OC)cc3)cc12,20%,.,-21%[10.9 µM],.,-16%,.
CN(C)S(=O)(=O)c1ccc(Nc2ccc(O)c3c2C(=O)c2c([N+](=O)[O-])ccc(O)c2C3=O)cc1,-4%[9.22 µM],2%[9.17 µM],?,2%[9.22 µM],-3%[9.22 µM],14%[9.22 µM]
CCOc1ccc(-c2cc(C(=O)NCc3ccc(C)cc3)c3ccccc3n2)cc1,4%,.,-3%[10.9 µM],.,-24%,.
CCOc1ccc(-c2cc(C(=O)N3CCN(c4ccccn4)CC3)c3ccccc3n2)cc1,2.5µM*,7%,-17%,0%,?,0%
COc1cc(/C=C/C(=O)N2CCC=CC2=O)cc(OC)c1OC,3.2µM*,.,-35%,.,?,.
CCn1c(C)nc2cc(-c3nc4n(n3)Cc3ccccc3-4)ccc21,0.32µM*,-6%,-97%,0%[57.5 µM],0.4µM*,0%
N=C1S/C(=C\c2ccc(-c3cccc(Cl)c3)o2)C(=O)N1c1nccs1,.,.,.,.,0%,.
